Here are results for 6 compounds from PubChem BioAssay (EPA / NIEHS).

The source made the active and inactive calls. How the source made its calls: active means hit-call score of the fitted dose curve at least 0.9, where 1 is the maximum; inactive means score below 0.9.

A short description of assay [1]: APR_HepG2_CellCycleArrest_24hr: Apredica 24-hour HepG2 Assay for Cell Cycle Arrest (AID 2282905).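 Further: cell cycle arrest scored as ratio of 2N to 4N nuclear DNA content.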 Conditions: imaging, actives raise or lower the signal. In short, it runs like this: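 HepG2 cells were exposed to compounds at 0.39–200 uM (ten concentrations, duplicate) in 0.5% v/v DMSO for 24 hr. After formaldehyde fixation and Triton permeabilization, Hoechst 33342-stained nuclei were imaged at 20x; DNA content was quantified, with bidirectional fitting against DMSO.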

Assay [2] in a line: APR_HepG2_NuclearSize_24hr: Apredica 24-hour HepG2 Assay for Nuclear Size (AID 2282907). The following applies: high-content imaging, actives raise or lower the signal. In short, it runs like this:
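HepG2 human liver cells were exposed for 24 hr to compounds at 0.39–200 uM (ten concentrations, duplicate) in 0.5% v/v DMSO. They were then formaldehyde-fixed, Triton-permeabilized and Hoechst 33342-stained, and nuclear diameter was imaged at 20x. Bidirectional fits were made against DMSO.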

The nature of assay [3]: APR_HepG2_CellLoss_24hr: Apredica 24-hour HepG2 Assay for Cell Loss (AID 2282908).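 On AC50: fit in both directions so a hit may be cell loss or gain.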 The following applies: high-content imaging. An outline of the steps:
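Compounds were tested at 0.39–200 uM in duplicate with 0.5% v/v DMSO final. Cells were then fixed in 3.7% formaldehyde, Hoechst 33342 nuclei were imaged at 20x by HCS, and cell number was fitted bidirectionally against DMSO.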

A short description of assay [4]: APR_HepG2_MicrotubuleCSK_24hr: Apredica 24-hour HepG2 Assay for Microtubule CSK Stabilty (AID 2282909). The following applies: HepG2 microtubule cytoskeleton imaging, actives raise or lower the signal. An outline of the steps: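 HepG2 cells exposed 24 h to compounds at 0.39–200 uM (duplicate, 0.5% v/v DMSO final), then fixed, permeabilized and immunostained for alpha-tubulin with Hoechst 33342. Cytoskeleton imaged at 20x; bidirectional fit versus DMSO baseline.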

A short description of assay [5]: APR_HepG2_MitoticArrest_24hr: Apredica 24-hour HepG2 Assay for Mitotic Arrest (AID 2282910). Conditions: high-content imaging, actives raise or lower the signal. An outline of the steps: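 Compounds are dosed onto HepG2 cells across ten concentrations up to 200 uM for 24 hr. Cells are then fixed in 3.7% formaldehyde, permeabilised, and labelled for phospho-histone H3 and nuclei; images are scored by cell cycle analysis and fitted bidirectionally relative to DMSO.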

A short description of assay [6]: APR_HepG2_MitoMembPot_24hr: Apredica 24-hour HepG2 Assay for Mitochondrial Membrane Potential (AID 2282911). The following applies: imaging, actives raise or lower the signal. In short, it runs like this: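 Mitochondrial membrane potential imaged via MitoTracker Red CMXRos (250 nM, 30 min pre-fixation) in fixed HepG2 cells with Hoechst nuclear identification. Ten concentrations 0.39–200 uM, 24 h treatment, 0.5% DMSO; CCCP as positive control.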

Assay [7] can be described thus: APR_HepG2_MitoMass_24hr: Apredica 24-hour HepG2 Assay for Mitochondrial Mass (AID 2282912). The following applies: high-content imaging, actives raise or lower the signal. An outline of the steps: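 Human HepG2 liver cells were exposed for 24 hr to compounds at 0.39–200 uM (duplicates, 0.5% v/v DMSO final). They were stained live with 250 nM MitoTracker Red CMXRos for 30 min, fixed in 3.7% formaldehyde, and imaged by HCS fluorescence; signals were fitted bidirectionally against DMSO.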

Assay [8] is described as follows: APR_HepG2_p53Act_24hr: Apredica 24-hour HepG2 Assay for p53 Activation (AID 2282913).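 Further: p53 protein immunofluorescence averaged per cell in HepG2 with Hoechst nuclei.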 Conditions: high-content imaging, actives raise or lower the signal. In short, it runs like this: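 Fluorescence imaging of formaldehyde-fixed HepG2 cells labelled for p53 and with Hoechst, 24 h after dosing (0.39–200 uM, duplicate wells, 0.5% v/v DMSO). Signal fitted in both directions relative to DMSO.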

Assay [9] in a line: APR_HepG2_CellCycleArrest_72hr: Apredica 72-hour HepG2 Assay for Cell Cycle Arrest (AID 2282914). The following applies: high-content imaging, actives raise or lower the signal. In short, it runs like this:
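Read-out: nuclear DNA content from Hoechst 33342 high-content imaging (20x, six fields/well) after 3.7% formaldehyde fixation, fitted bidirectionally against DMSO. Treatment was 72 h in HepG2, ten concentrations 0.39–200 uM, duplicate, 0.5% DMSO.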

The nature of assay [10]: APR_HepG2_CellLoss_72hr: Apredica 72-hour HepG2 Assay for Cell Loss (AID 2282915). The following applies: high-content imaging. In short, it runs like this: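 Cell number comes from Hoechst 33342-labelled nuclei, imaged at 20x after 3.7% formaldehyde fixation. Dosing was 0.39–200 uM, ten concentrations in duplicate, 0.5% DMSO final, for 72 h. Bidirectional fit relative to DMSO baseline.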

Assay [11] is described as follows: APR_HepG2_P-H2AX_72hr: Apredica 72-hour HepG2 Assay for H2AX Phosphorylation (AID 2282916).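 Further: phospho-histone H2A.x immunostain intensity per cell marking DNA damage.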 The following applies: imaging, actives raise or lower the signal. An outline of the steps:
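HepG2 human liver cells were exposed for 72 hr to compounds at 0.39–200 uM (10 concentrations, duplicate per plate) in 0.5% v/v DMSO. Fixed, permeabilized cells were immunolabeled for phospho-histone H2A.x with Hoechst 33342 and imaged by HCS fluorescence; bidirectional fit versus DMSO.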

Assay [12] in a line: APR_HepG2_MitoMembPot_72hr: Apredica 72-hour HepG2 Assay for Mitochondrial Membrane Potential (AID 2282917). Conditions: imaging, actives raise or lower the signal. An outline of the steps: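 Membrane potential read by MitoTracker Red CMXRos (250 nM, 30 min, pre-fixation) fluorescence imaging of HepG2 after 72 hr exposure. Ten concentrations, 0.39–200 uM, duplicate wells, 0.5% DMSO; fitted in both directions against DMSO baseline.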

Assay [13] can be described thus: APR_HepG2_MitoticArrest_72hr: Apredica 72-hour HepG2 Assay for Mitotic Arrest (AID 2282918). Conditions: high-content imaging, actives raise or lower the signal. An outline of the steps:
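High-content imaging of fixed human HepG2 cells after 72 h compound exposure (0.39–200 uM, duplicates, 0.5% DMSO); mitotic arrest scored from phospho-histone H3 and nuclear Hoechst staining relative to DMSO.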

Assay [14] is described as follows: APR_HepG2_MicrotubuleCSK_72hr: Apredica 72-hour HepG2 Assay for Microtubule CSK Stabilty (AID 2282919). The following applies: HepG2 microtubule cytoskeleton, high-content imaging, actives raise or lower the signal. In short, it runs like this: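 Read-out is tubulin fluorescence intensity from high-content imaging of HepG2 cells, with nuclei identified by Hoechst 33342. Treatment lasts 72 h at 0.39–200 uM, and curves are fitted bidirectionally against the DMSO negative control.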

The nature of assay [15]: APR_HepG2_P-H2AX_24hr: Apredica 24-hour HepG2 Assay for H2AX Phosphorylation (AID 2282920). Conditions: high-content imaging, actives raise or lower the signal. An outline of the steps:
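High-content imaging of phospho-histone H2A.x immunofluorescence, nuclei counterstained with Hoechst 33342, in fixed HepG2 cells. Compounds ran 0.39–200 uM in duplicate for 24 h, final DMSO 0.5%. Signal change fitted both directions against DMSO.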

Assay [16] in a line: APR_HepG2_StressKinase_72hr: Apredica 72-hour HepG2 Assay for Stress Kinase (AID 2282921). The following applies: HepG2 stress kinase (phospho-c-Jun) imaging, actives raise or lower the signal. An outline of the steps:
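Cells were exposed for 72 h to ten concentrations (0.39–200 uM, duplicate) at 0.5% v/v DMSO final, then fixed with 3.7% formaldehyde, permeabilized and immunostained for phospho-c-Jun (Cy3 secondary) with Hoechst nuclear counterstain.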

A short description of assay [17]: APR_HepG2_StressKinase_24hr: Apredica 24-hour HepG2 Assay for Stress Kinase (AID 2282922). Conditions: HepG2 stress kinase (phospho-c-Jun) imaging, actives raise or lower the signal. In short, it runs like this: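 HepG2, 24 hr dosing, 0.39–200 uM in duplicate, 0.5% DMSO; formaldehyde fix (3.7%), 0.5% Triton X-100; anti-phospho-c-Jun + Cy3 secondary, Hoechst counterstain; ArrayScan imaging; bidirectional curve fit vs DMSO baseline.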

Assay [18] in a line: APR_HepG2_p53Act_72hr: Apredica 72-hour HepG2 Assay for p53 Activation (AID 2282923).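 Further: average cellular p53 protein immunofluorescence intensity in HepG2 cells.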 The following applies: high-content imaging, actives raise or lower the signal. In short, it runs like this: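 Cells were dosed for 72 hr with compounds at 0.39–200 uM in duplicate (final DMSO 0.5% v/v), then fixed in 3.7% formaldehyde, permeabilized with Triton X-100 and immunostained for p53 (Cy5) with Hoechst 33342 nuclear counterstain.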

Assay [19] can be described thus: APR_HepG2_MitoMass_72hr: Apredica 72-hour HepG2 Assay for Mitochondrial Mass (AID 2282924).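 Further: MitoTracker Red CMXRos stain intensity per cell imaged as mitochondrial mass.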 Conditions: high-content imaging, actives raise or lower the signal. In short, it runs like this: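 HepG2, 72 hr cmpd, 10 conc 0.39–200 uM in dup, DMSO 0.5% v/v. MitoTracker Red CMXRos 250 nM 30 min pre-fix; formaldehyde 3.7% fix 30 min RT. HCS imaging, gain/loss fit vs DMSO.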

A short description of assay [20]: APR_HepG2_NuclearSize_72hr: Apredica 72-hour HepG2 Assay for Nuclear Size (AID 2282925). The following applies: high-content imaging, actives raise or lower the signal. In short, it runs like this: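 HepG2; cpd 0.39–200 uM, 10 conc, duplicate; 72 h; DMSO 0.5% v/v; fix 3.7% formaldehyde 30 min RT; Triton permeabilization; Hoechst 2 ug/mL; HCS imaging 20x; nuclear diameter; gain/loss fit vs DMSO.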

Turning to `O=Cc1ccco1`, the outcome in assay [1], in [2], in [3], in assay [4], in assay [5] and in assay [6] was inactive. For the same compound, the call in assay [7], in [8], in assay [9], in assay [10], in assay [11] and in assay [12] was inactive. The call in [13], in [14], in assay [15], in [16], in assay [17] and in assay [18] was inactive. Besides, the outcome in assay [19] and in assay [20] was inactive.
Usually AC50 stands for the concentration giving half of the maximal activity seen. For `CCCCCOC(=O)c1ccccc1C(=O)OCCCCC`, the compound was classed as inactive in assay [1], in assay [2], in assay [3], in assay [4], in assay [5] and in assay [6]. Besides, the result in assay [7], in assay [8], in assay [11], in assay [12], in assay [13] and in assay [14] was inactive. In addition, the outcome in assay [15], in assay [16], in assay [17], in assay [18], in [19] and in assay [20] was inactive. For the same compound, the AC50 in assay [9] was 95.9 µM (active); in [10], 106 µM (active).
Turning to `Cc1ccc(N=C=O)cc1N=C=O`, the call in assay [1], in assay [2], in [3], in assay [4], in assay [5] and in [6] was inactive. The outcome in assay [7], in [8], in [9], in assay [10], in [11] and in assay [12] was inactive. In addition, the outcome in [13], in assay [14], in [15], in assay [16], in [17] and in [18] was inactive. The result in [19] and in assay [20] was inactive.
`Cc1ccc(N)cc1`: the compound was called inactive in [1], in assay [2], in assay [3], in [4], in assay [5] and in assay [6]. Also, the result in assay [7], in [8], in assay [9], in assay [10], in [11] and in [12] was inactive. Besides, the call in [13], in assay [14], in [15], in assay [16], in [17] and in [18] was inactive. In addition, the call in assay [19] and in assay [20] was inactive.
Take `CC(C)(O)c1cnn2c(-c3ccc(F)c(-c4c(F)cccc4C#N)c3)cnc2n1`: the result in [1], in assay [2], in [8], in assay [9], in assay [16] and in [18] was inactive. Besides, in assay [20], the result was inactive. For the same compound, the AC50 was 23.4 µM (active) in assay [3]; 89.9 µM (active) in [4]; 42.1 µM (active) in assay [5]; 33.1 µM (active) in assay [6]; 81.4 µM (active) in [7]; 23.9 µM (active) in assay [10]. For the same compound, the AC50 is 30.1 µM (active) in [11]; 83.9 µM (active) in [12]; 25.9 µM (active) in [13]; 78.8 µM (active) in assay [14]; 31.4 µM (active) in assay [15]; 51.5 µM (active) in assay [17]. Moreover, in [19], the AC50 was 76.1 µM (active).
For the compound `CN(C)c1ccc(C(=O)c2ccc(N(C)C)cc2)cc1`, the AC50 was 4.79 µM (active) in [1]; 1.64 µM (active) in [3]; 0.403 µM (active) in [4]; 0.538 µM (active) in assay [5]; 0.317 µM (active) in [8]; 0.639 µM (active) in [9]. Further, the AC50 in assay [10] was 1.75 µM (active); in [11], 15.4 µM (active); in [13] it was 16.5 µM (active); in assay [15], 26.7 µM (active); in assay [16], 9.87 µM (active); in assay [17], 14 µM (active). Besides, the AC50 is 0.292 µM (active) in assay [18], 0.855 µM (active) in assay [19] and 1.91 µM (active) in assay [20]. For the same compound, the call in assay [2], in assay [6], in assay [7], in assay [12] and in assay [14] was inactive.
